Source: PubChem BioAssay (NCI)
This is part of a sample that, as a whole, favours compounds with a hit. Of some 79,000 tested, about 15% had one in any assay. Values without a mark were called inactive. Activity calls are given as the source filed them. No stated cut-off is given here; in the data, active means growth inhibition above about 70%; inactive means the rest.

How the values were obtained:
[1] = NCI Yeast Anticancer Drug Screen. Data for the wt1 strain (AID 149);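 further: 0% = growth of vehicle-treated wt1 cultures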; details: S. cerevisiae wt1 strain (SPY 50644) growth inhibition, hits give high values
Outline: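 Growth inhibition read against vehicle controls after compound exposure of the wt1 yeast strain.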

[2] = NCI Yeast Anticancer Drug Screen. Data for the rad50EPP+ strain (AID 151);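 further: 0% = growth of vehicle-treated control cultures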; details: S. cerevisiae rad50 mutant strain, hits give high values
Outline: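 Read-out is yeast growth inhibition relative to vehicle; cells used were the rad50EPP+ strain.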

[3] = NCI Yeast Anticancer Drug Screen. Data for the mgt1 strain (AID 153); details: S. cerevisiae mgt1 mutant growth inhibition, hits give high values
Outline: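 Measured: inhibition of mgt1 yeast growth by compound, normalized to vehicle-treated cultures.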

[4] = NCI Yeast Anticancer Drug Screen. Data for the rad50 strain (AID 155);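 further: 0% = growth of vehicle-only cultures of the same strain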; details: S. cerevisiae rad50 strain growth inhibition, hits give high values
Outline: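 Readout: growth inhibition relative to vehicle-treated cultures. Compound exposure was carried out in a genetically defined yeast strain deficient in DNA damage repair.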

[5] = NCI Yeast Anticancer Drug Screen. Data for the mec2-1 strain (AID 157); details: S. cerevisiae mec2-1 strain, hits give high values
Outline: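 Using mec2-1 yeast: add compound, measure growth, express inhibition versus vehicle-treated cultures.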

[6] = NCI Yeast Anticancer Drug Screen. Data for the rad14 strain (AID 159);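 further: 0% = growth of vehicle-treated control cultures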; details: S. cerevisiae rad14 strain growth inhibition, hits give high values
Outline: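 Growth inhibition vs vehicle controls; genetically altered yeast strain (DNA damage repair defect) treated with test compounds.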

[7] = NCI Yeast Anticancer Drug Screen. Data for the sgs1 mgt1 strain (AID 161);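 further: 0% = growth of cultures given vehicle only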; details: S. cerevisiae sgs1 mgt1 strain, hits give high values
Outline: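 This yeast growth screen uses a strain with defined DNA-repair lesions; compound-treated growth is compared with vehicle-treated growth.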

[8] = NCI Yeast Anticancer Drug Screen. Data for the CLN2oe strain (AID 163);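 further: 0% = growth of vehicle-only control cultures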; details: S. cerevisiae CLN2oe strain, hits give high values
Outline: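 Whole-cell yeast growth assay. A strain engineered for altered cell-cycle control received compound, and inhibition relative to vehicle-treated cultures was recorded.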

[9] = NCI Yeast Anticancer Drug Screen. Data for the cln2 rad14 strain (AID 165);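 further: 0% = growth equal to vehicle treated cultures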; details: S. cerevisiae cln2 rad14 strain, hits give high values
Outline: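 Yeast strain cln2 rad14, bearing defects in cell cycle control and DNA repair, serves as the test system; values reflect growth inhibition compared with vehicle.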

[10] = NCI Yeast Anticancer Drug Screen. Data for the bub3 strain (AID 167); details: S. cerevisiae bub3 mutant strain, hits give high values
Outline: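 Readout: yeast growth inhibition, expressed relative to vehicle-only wells. The test organism is a mutant strain from a panel with lesions in DNA repair or checkpoint genes.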

[11] = NCI Yeast Anticancer Drug Screen. Data for the wt2 strain (AID 169);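 further: 0% = growth of vehicle-treated yeast cultures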; details: S. cerevisiae wt2 strain growth inhibition, hits give high values
Outline: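 Treated yeast vs. vehicle-treated yeast: growth inhibition determined.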

[12] = NCI Yeast Anticancer Drug Screen. Data for the mlh1 strain (AID 171);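 further: 0% = growth of vehicle-treated control cultures of the same strain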; details: S. cerevisiae mlh1 strain growth inhibition, hits give high values
Outline: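 A yeast strain with a defined genetic lesion serves as the test organism. Cultures receive compound or vehicle, and growth is measured.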

[13] = NCI Yeast Anticancer Drug Screen. Data for the mlh1 rad18 strain (AID 175); details: S. cerevisiae mlh1 rad18 strain growth inhibition, hits give high values
Outline: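 Steps: expose repair-defective yeast to compound; measure growth; express inhibition against vehicle-treated controls.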

[14] = NCI Yeast Anticancer Drug Screen. Data for the rad18 strain (AID 177); details: S. cerevisiae rad18 mutant growth inhibition, hits give high values
Outline: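 Measured value is growth inhibition of a yeast strain bearing a DNA repair alteration, referenced to vehicle-treated cells.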

[15] = NCI Yeast Anticancer Drug Screen. Data for the sgs1 strain (AID 173);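 further: 0% = growth of vehicle-only control cultures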; details: S. cerevisiae sgs1 mutant, hits give high values
Outline: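 A genetically defined yeast mutant is incubated with the test compound, and its growth is compared to that of the same strain given vehicle.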

[16] = at 5.0 µM (retest, dose inferred, filed as 0.5)
[17] = at 50.0 µM (retest, dose inferred, filed as 5.0)

`CSC(=S)N/N=C(\C)c1cccc(C)n1` showed a growth inhibition ([1]; at 1.2 µM) of -4%, a growth inhibition ([1]; at 3.7 µM) of -7% and a growth inhibition ([1]; at 11.0 µM) of -4%. For the same compound, the growth inhibition ([1]; at 33.0 µM) was 19%, the growth inhibition ([1]; at 100.0 µM) was 99% (active) and the growth inhibition ([2]; at 1.2 µM) was -3%. For the same compound, the growth inhibition ([2]; at 3.7 µM) was -3%, the growth inhibition ([2]; at 11.0 µM) was -3% and the growth inhibition ([2]; at 33.0 µM) was 5%. The growth inhibition ([2]; at 100.0 µM) was 98% (active), the growth inhibition ([3]; at 1.2 µM) was -7% and the growth inhibition ([3]; at 3.7 µM) was -11%. The growth inhibition ([3]; at 11.0 µM) was -10%, the growth inhibition ([3]; at 33.0 µM) was 39% and the growth inhibition ([3]; at 100.0 µM) was 98% (active). For the same compound, the growth inhibition ([4]; at 1.2 µM) was -4%, the growth inhibition ([4]; at 3.7 µM) was 2% and the growth inhibition [4, 16] was -6%. For the same compound, the growth inhibition ([4]; at 11.0 µM) was 11%, the growth inhibition ([4]; at 33.0 µM) was 93% (active) and the growth inhibition [4, 17] was 99% (active). For the same compound, the growth inhibition ([4]; at 50.0 µM) was 99.4% (active), the growth inhibition ([4]; at 100.0 µM) was 98% (active) and the growth inhibition ([5]; at 1.2 µM) was -6%. For the same compound, the growth inhibition ([5]; at 3.7 µM) was -13%, the growth inhibition [5, 16] was 28% and the growth inhibition ([5]; at 11.0 µM) was -10%. The growth inhibition ([5]; at 33.0 µM) was 62%, the growth inhibition [5, 17] was 99% (active) and the growth inhibition ([5]; at 50.0 µM) was 99.4% (active). The growth inhibition ([5]; at 100.0 µM) was 98% (active), the growth inhibition ([6]; at 1.2 µM) was -8% and the growth inhibition ([6]; at 3.7 µM) was 6%. The growth inhibition ([6]; at 11.0 µM) was -5%, the growth inhibition ([6]; at 33.0 µM) was 44% and the growth inhibition ([6]; at 100.0 µM) was 98% (active). The growth inhibition [7, 16] was 23%, the growth inhibition [7, 17] was 99% (active) and the growth inhibition ([7]; at 50.0 µM) was 99.3% (active). The growth inhibition ([8]; at 1.2 µM) was -24%, the growth inhibition ([8]; at 3.7 µM) was -24% and the growth inhibition ([8]; at 11.0 µM) was -15%. For the same compound, the growth inhibition ([8]; at 33.0 µM) was 21%, the growth inhibition ([8]; at 100.0 µM) was 97% (active) and the growth inhibition [9, 16] was 59%. For the same compound, the growth inhibition [9, 17] was 98% (active), the growth inhibition ([9]; at 50.0 µM) was 99.2% (active) and the growth inhibition ([10]; at 1.2 µM) was -14%. It also gave a growth inhibition ([10]; at 3.7 µM) of -20%, a growth inhibition [10, 16] of 19% and a growth inhibition ([10]; at 11.0 µM) of 9%. For the same compound, the growth inhibition ([10]; at 33.0 µM) was 34%, the growth inhibition [10, 17] was 99% (active) and the growth inhibition ([10]; at 50.0 µM) was 99.2% (active). The growth inhibition ([10]; at 100.0 µM) was 98% (active), the growth inhibition ([11]; at 1.2 µM) was -6% and the growth inhibition ([11]; at 3.7 µM) was -6%. For the same compound, the growth inhibition ([11]; at 11.0 µM) was -5%, the growth inhibition ([11]; at 33.0 µM) was 63% and the growth inhibition ([11]; at 100.0 µM) was 99% (active). It also gave a growth inhibition ([12]; at 1.2 µM) of -11%, a growth inhibition ([12]; at 3.7 µM) of -1% and a growth inhibition ([12]; at 11.0 µM) of -6%. The growth inhibition ([12]; at 33.0 µM) was 29%, the growth inhibition ([12]; at 100.0 µM) was 99% (active) and the growth inhibition [13, 16] was 20%. For the same compound, the growth inhibition [13, 17] was 99% (active), the growth inhibition ([13]; at 50.0 µM) was 99.2% (active) and the growth inhibition ([14]; at 1.2 µM) was -5%. For the same compound, the growth inhibition ([14]; at 3.7 µM) was -5%, the growth inhibition ([14]; at 11.0 µM) was 10% and the growth inhibition ([14]; at 33.0 µM) was 75% (active). For the same compound, the growth inhibition ([14]; at 100.0 µM) was 96% (active).
In the case of `CCC/C(Cl)=N\OC(=O)Nc1cccc(C(F)(F)F)c1`, the growth inhibition ([2]; at 1.2 µM) was 27%, the growth inhibition ([2]; at 3.7 µM) was 32% and the growth inhibition ([2]; at 11.0 µM) was 36%. For the same compound, the growth inhibition ([2]; at 33.0 µM) was 35%, the growth inhibition ([2]; at 100.0 µM) was 25% and the growth inhibition ([3]; at 1.2 µM) was 7%. For the same compound, the growth inhibition ([3]; at 3.7 µM) was 37%, the growth inhibition ([3]; at 11.0 µM) was 68% and the growth inhibition ([3]; at 33.0 µM) was 78% (active). It also gave a growth inhibition ([3]; at 100.0 µM) of 66%, a growth inhibition ([4]; at 1.2 µM) of 12% and a growth inhibition ([4]; at 3.7 µM) of 14%. For the same compound, the growth inhibition [4, 16] was -15%, the growth inhibition ([4]; at 11.0 µM) was 13% and the growth inhibition ([4]; at 33.0 µM) was 25%. For the same compound, the growth inhibition [4, 17] was 99% (active), the growth inhibition ([4]; at 50.0 µM) was 87.1% (active) and the growth inhibition ([4]; at 100.0 µM) was 26%. The growth inhibition ([5]; at 1.2 µM) was 15%, the growth inhibition ([5]; at 3.7 µM) was 18% and the growth inhibition [5, 16] was 16%. The growth inhibition ([5]; at 11.0 µM) was 19%, the growth inhibition ([5]; at 33.0 µM) was 20% and the growth inhibition [5, 17] was 98% (active). The growth inhibition ([5]; at 50.0 µM) was 91.8% (active), the growth inhibition ([5]; at 100.0 µM) was 23% and the growth inhibition ([6]; at 1.2 µM) was 12%. It also gave a growth inhibition ([6]; at 3.7 µM) of 14%, a growth inhibition ([6]; at 11.0 µM) of 16% and a growth inhibition ([6]; at 33.0 µM) of 23%. The growth inhibition ([6]; at 100.0 µM) was 20%, the growth inhibition [7, 16] was 6% and the growth inhibition [7, 17] was 99% (active). For the same compound, the growth inhibition ([7]; at 50.0 µM) was 85.8% (active), the growth inhibition ([8]; at 1.2 µM) was 15% and the growth inhibition ([8]; at 3.7 µM) was 5%. It also gave a growth inhibition ([8]; at 11.0 µM) of 4%, a growth inhibition ([8]; at 33.0 µM) of 6% and a growth inhibition ([8]; at 100.0 µM) of 18%. For the same compound, the growth inhibition [9, 16] was 56%, the growth inhibition [9, 17] was 98% (active) and the growth inhibition ([9]; at 50.0 µM) was 89.7% (active). It also gave a growth inhibition ([10]; at 1.2 µM) of 34%, a growth inhibition ([10]; at 3.7 µM) of 44% and a growth inhibition [10, 16] of 9%. For the same compound, the growth inhibition ([10]; at 11.0 µM) was 51%, the growth inhibition ([10]; at 33.0 µM) was 47% and the growth inhibition [10, 17] was 98% (active). The growth inhibition ([10]; at 50.0 µM) was 87.7% (active), the growth inhibition ([10]; at 100.0 µM) was 46% and the growth inhibition ([11]; at 1.2 µM) was 21%. The growth inhibition ([11]; at 3.7 µM) was 38%, the growth inhibition ([11]; at 11.0 µM) was 61% and the growth inhibition ([11]; at 33.0 µM) was 83% (active). For the same compound, the growth inhibition ([11]; at 100.0 µM) was 77% (active), the growth inhibition ([12]; at 1.2 µM) was 3% and the growth inhibition ([12]; at 3.7 µM) was 7%. It also gave a growth inhibition ([12]; at 11.0 µM) of 16%, a growth inhibition ([12]; at 33.0 µM) of 18% and a growth inhibition ([12]; at 100.0 µM) of 17%. For the same compound, the growth inhibition ([15]; at 1.2 µM) was 50%, the growth inhibition ([15]; at 3.7 µM) was 62% and the growth inhibition ([15]; at 11.0 µM) was 81% (active). The growth inhibition ([15]; at 33.0 µM) was 90% (active), the growth inhibition ([15]; at 100.0 µM) was 88% (active) and the growth inhibition [13, 16] was -10%. For the same compound, the growth inhibition [13, 17] was 99% (active), the growth inhibition ([13]; at 50.0 µM) was 83.7% (active) and the growth inhibition ([14]; at 1.2 µM) was -7%. The growth inhibition ([14]; at 3.7 µM) was -8%, the growth inhibition ([14]; at 11.0 µM) was -7% and the growth inhibition ([14]; at 33.0 µM) was -16%. It also gave a growth inhibition ([14]; at 100.0 µM) of 2%.
